Assay outcomes from PubChem BioAssay.
An excerpt weighted towards active compounds, which were near 7.5% of everything screened.
FLuc counter: counter-screen for miR-21 project: firefly luciferase inhibitors or activators; 360,000 tested, 6.9% active; Potency, µM (top dose mostly 57.5 µM), for the others: at the highest dose activity change, negative = inhibition, most hits filed as inhibitors; purified FLuc, Km substrates, luminescence inhibition;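 further: plate controls were vehicle for no effect and reference inhibitor for full effect; nearly all actives have a fitted effect of over 55% in size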
Target sequence (P08659 whole entry, looked up): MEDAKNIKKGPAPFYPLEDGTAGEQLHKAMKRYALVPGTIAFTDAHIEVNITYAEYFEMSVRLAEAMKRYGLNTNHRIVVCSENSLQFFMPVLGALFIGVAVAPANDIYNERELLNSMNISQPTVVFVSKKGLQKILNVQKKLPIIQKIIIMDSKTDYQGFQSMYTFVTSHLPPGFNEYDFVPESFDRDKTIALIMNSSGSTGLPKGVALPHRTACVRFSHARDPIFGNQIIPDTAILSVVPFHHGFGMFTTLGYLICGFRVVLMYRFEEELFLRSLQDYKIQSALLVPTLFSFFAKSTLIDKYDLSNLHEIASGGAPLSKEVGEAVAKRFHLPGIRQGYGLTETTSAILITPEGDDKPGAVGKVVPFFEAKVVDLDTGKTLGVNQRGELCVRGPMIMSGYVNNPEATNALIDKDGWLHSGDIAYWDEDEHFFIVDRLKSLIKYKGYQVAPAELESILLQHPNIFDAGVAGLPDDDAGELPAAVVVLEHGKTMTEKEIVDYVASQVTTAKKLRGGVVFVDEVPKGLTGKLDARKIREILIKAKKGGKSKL
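Purified P. pyralis luciferase (10nM final) with 10uM D-luciferin and 10uM ATP (Km levels) in 50mM Tris acetate pH 7.5, 10mM Mg acetate, 0.01% Tween-20, 0.05% BSA; qHTS 6-point titration, ~60 µM downward; luminescence read.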
NPC1 prom act: NPC1 promoter activation; Huh7 NPC1 promoter luciferase reporter, 24 h; Potency, µM (doses to about 9.22 µM), inactives show top-dose activation, most hits filed as activators; 320,000 tested, 2.4% active; further: % of control where 0% means no effect; nearly all actives have a fitted effect of over 60% in size
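Luminescence read-out of NPC1 promoter-driven luciferase in stably transfected Huh7 cells; compounds delivered in DMSO and left 24 h at 37C, 5% CO2, qHTS titration format.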
Rab9 promoter act: Rab9 promoter activation | Potency, µM (doses to about 9.22 µM), for the others: at the highest dose activation, negative = inhibition, most hits filed as activators | Huh7 Rab9 promoter-luciferase reporter, luminescence, 24 h | 320,000 tested, 2.8% active; further: % of control where 0% means no effect; nearly all actives have a fitted effect of over 60% in size
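Huh7 cells stably carrying a Rab9 promoter-luciferase reporter, 1500 cells per well in OP-MEM I with 10% FBS, treated with compound 24 hours at 37C. Luciferase activity read by luminescence after 10 minutes with Amplite reagent.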
SMN2 splice up: enhancers of SMN2 splice variant expression | HEK293 SMN2-luciferase splicing reporter, luminescence, 30-36 h | Potency, µM (highest dose often 46.1 µM), for the others: top-dose activity change, positive = activation, usual class: activators | 210,000 tested, 2.8% active; further: % of control where 0% means no effect; nearly all actives have a fitted effect of over 55% in size
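qHTS luciferase splicing reporter: luminescence rises when SMN2 exon 7 is included in transfected HEK293 cells. Compound exposure lasted 30-36 h at 37C, with 4.5 mM final sodium butyrate as control, followed by a ONE-Glo read.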
Luc counter: Kinase-Glo luciferase inhibition (counter-screen); Kinase-Glo luciferase, ATP luminescence, 8 min; 200,000 tested, 0.28% active; AID 1379; Potency, µM (series often up to 38.3 µM), for inactives: at the highest dose activity change, negative = inhibition, usual class: inhibitors; further: on the % scale 0 is the no-effect control and ±100 the full control effect; nearly all actives have a fitted effect of over 60% in size
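Kinase-Glo luciferase light output from ATP and luciferin was measured with 10 uM ATP, within the enzyme's linear range. Buffer: 50 mM imidazole pH 7.2, 50 mM KCl, 7 mM MgCl2, 0.01% Tween 20, 0.05% BSA; luminescence read after 8 min at ambient temperature.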
ELG1 genotoxic: inducers of genotoxicity in HEK293T ELG1-luciferase cells. Potency, µM (highest dose often 46 µM), without a hit: at the highest dose activity change, positive = activation, most hits filed as activators. HEK293T ELG1-luciferase reporter, luminescence, 16 h. 330,000 tested, 1.3% active; further: % of control where 0% means no effect; nearly all actives have a fitted effect of over 60% in size
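DMSO vehicle served as control against compound-treated ELG1-luciferase HEK293T cells; exposure lasted 16 hr at 37 °C and 5% CO2, followed by ONE-Glo luminescence detection after 30 min.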
* marks the source's active call; other numbers are inactive results; ? = inconclusive; nt = no result shown; [ ] = dose if it differs, or a comment. The call rests on the fitted dose curve; in most records, active means well fitted curve in the direction sought with a large enough effect; inconclusive means small, poorly fitted or top-dose-only effect, or another doubt; inactive means no such curve, though single readings can be large; an effect the other way counts as inactive or inconclusive. Potency means the concentration at half of the fitted maximal effect.

SMILES	FLuc counter	NPC1 prom act	Rab9 promoter act	SMN2 splice up	Luc counter	ELG1 genotoxic
COc1ccc(N2CCN(C(=O)COC(=O)Cc3c(F)cccc3Cl)CC2)cc1	3.6%	-0.4%	-3.0%	nt	nt	-5.5%
CC1(C)Oc2ccc(NC(=O)C3COc4ccccc4O3)cc2O1 (stereo not given)	1.9µM*	1.58µM*	0.501µM*	-22.6%	-21.8%	?
Nc1nc(C2CCOCC2)cs1	-1.6%	1.6%	1.2%	nt	nt	0.2%
CCCCN1C2CCCC1CC(NC(=O)c1cccc(OC)c1)C2 (stereo not given)	-1.1%	0.8%	3.0%	nt	nt	-0.3%
Clc1cccc(CN2CCSCC2)c1	5.7%	4.7%	7.0%	nt	nt	0.2%
COc1ccccc1-[n+]1c(C)cc(/C=C2\Sc3ccccc3N2C)cc1C	2.39µM*	-34.9%	-39.6%	nt	nt	3.4%
O=C(COC(=O)c1ccc(O)cc1O)c1ccc(Cl)cc1	16.9µM*	12.6%	-0.1%	nt	nt	12.5%
O=C(O)c1ccc(N/N=C/c2cc(Br)cs2)cc1	0.239µM*	0.0891µM*	0.1µM*	nt	nt	?
O=C(/C=C/c1c(F)cccc1Cl)Nc1nc2ccccc2[nH]1	-19.5%	3.16µM*	2.82µM*	7.08µM*	-8.1%	?
O=C(Cc1cccc2ccccc12)Nc1ccccc1C(=O)O	26.9µM*	12.7%	4.0%	?	3.5%	?
COc1ccc(/C=N/NC(=O)c2cc(-c3ccccc3)nc3ccccc23)c(OC)c1	16.9µM*	2.8%	12.1%	nt	nt	-5.6%
CCOC(CNC(=O)C(=O)Nc1cc2c3c(c1)CCC(=O)N3CCC2)OCC	1.0%	-0.7%	-2.1%	nt	nt	14.0%
O=C(NC1CCCCC1)c1cc(-c2ccc(Cl)cc2)on1	3.0%	29.9%	25.8%	nt	nt	7.7%
CC(=S)/C=C1\Sc2ccccc2N1C	-15.2%	-1.7%	-7.3%	-20.7%	-1.3%	-1.4%
CN(C)S(=O)(=O)Nc1ccc(-c2cn3ccsc3n2)cc1	26.9µM*	nt	nt	nt	nt	nt
CCS(=O)(=O)N1Cc2ccccc2CC1C(=O)Nc1nc(C)cs1 (stereo not given)	19µM*	25.9%	?	1.3%	2.9%	?
Cc1ccccc1-c1nnc(SCC#N)o1	-13.2%	0.1%	0.4%	nt	-4.2%	-0.2%
CC(C)c1ccc(/C=N/NC(=O)c2ccccc2Cl)cc1	23.9µM*	-16.9%	1.1%	nt	0.5%	?
O=S(=O)(c1cccc(-c2nc3n(n2)Cc2ccccc2-3)c1)N1CCCC1	15.1µM*	9.2%	19.8%	-4.0%	-7.8%	0.2%
COc1ccc2c3c(ccc2c1)N[C@H](C(=O)O)CC3	nt	nt	nt	?	-7.8%[7.66 µM]	nt
CN1CCc2c(sc3c2C(=O)NC(c2ccco2)N3)C1 (stereo not given)	-11.3%	7.5%	5.5%	9.1%	0.1%	-8.2%
O=C1COc2ccc(C(=O)COC(=O)c3ccccc3[N+](=O)[O-])cc2N1	1.51µM*	19.5%	?	nt	nt	9.4%
O=C(CCc1nnc2ccc(N3CCC4(CC3)OCCO4)nn12)NCc1ccc(F)cc1	2.0%	-0.6%	0.2%	nt	nt	5.0%
COc1ccc(N=Cc2oc3ccc4ccccc4c3c2O)cc1	?	?	3.16µM*	12.6µM*	-5.6%	22.1%
O=C1Nc2ccccc2S/C1=C/Nc1cccc(Cl)c1	8.49µM*	?	4.47µM*	-3.0%	-8.9%	?
SMILES	FLuc counter	NPC1 prom act	Rab9 promoter act	SMN2 splice up	Luc counter	ELG1 genotoxic
CCc1ccc(OCC(=O)N/N=C2\CC(=O)c3ccccc32)cc1	12µM*	14.3%	12.9%	-3.7%	-2.5%	-2.3%
Clc1ncccc1-c1nnn(-c2ccccc2Br)n1	16.9µM*	22.9%	24.9%	nt	nt	?
Clc1cc(Br)ccc1OCCN1CCOCC1	-13.4%	-2.8%	-3.9%	-1.4%	-3.3%	0.6%
CSc1ncnc2c1cnn2-c1ccc(C)cc1C	?	22.0%	?	-21.6%	1.8%	12.0%
Clc1ccc2[nH]c3c(c2c1)CNCC3	-0.6%	-0.6%	-10.0%	nt	nt	-8.5%
N#C/C(=C\c1ccncc1)c1nc2ccccc2[nH]1	?	4.3%	-2.0%	17.5%	-7.7%	-0.4%
C[C@H]1Cc2c(COc3ccccc3)nc3c(c2CO1)CN(C(=O)NCCc1c[nH]c2ccccc12)CC3	nt	nt	nt	-4.1%[9.22 µM]	-4.6%[7.66 µM]	nt
O=C(c1cn(Cc2ccccc2)nc1-c1ccccc1)N1CCN(c2ccccn2)CC1	nt	-17.5%	-8.6%	nt	nt	-3.3%
CCOC(=O)c1c(-c2ccccc2)csc1NC(=O)c1cc(-c2cccc(OC)c2)on1	-5.3%	nt	nt	3.9%	nt	nt
Cn1ccnc1SCC(=O)c1ccc2ccccc2c1	8.49µM*	2.24µM*	1µM*	?	-6.8%	?
Clc1c(-c2ccccc2)nc2ccccn12	12µM*	3.98µM*	2.51µM*	nt	nt	?
COC(=O)c1ccccc1NC(=O)CSc1ccc(C)cc1	-13.8%	-1.7%	7.1%	4.2%	0.1%	0.9%
CCN(CC(=O)Nc1ccc(NC(C)=O)cc1)C(=O)CSCc1c(C)noc1C	-16.5%	1.6%	-4.0%	nt	nt	2.5%
CSc1ccccc1OCc1cc(C(=O)N[C@H]2CCCCNC2=O)no1	10.7µM*	2.82µM*	3.55µM*	nt	nt	?
Clc1cccc(Cl)c1C1=NOC(c2nnc(-c3ccccc3)o2)C1 (stereo not given)	19µM*	29.9%	?	nt	nt	16.4%
CC(C(=O)N1CCN(C(=O)c2ccco2)CC1)n1sc2ccccc2c1=O (stereo not given)	4.6%	0.3%	-0.5%	nt	nt	2.1%
O=C(Cc1ccccc1)Nc1cccc([N+](=O)[O-])c1	1.9%	-4.1%	-1.9%	-23.1%	3.7%	0.4%
Cc1cc(=O)[nH]c(N/N=C/c2cc(C)n(-c3ccccc3)c2C)n1	7.57µM*	3.16µM*	?	nt	nt	9.2µM*
CCC(C)NC(=O)c1cc2cc3ccc(OC)cc3nc2s1 (stereo not given)	3.01µM*	0.562µM*	0.355µM*	12.6µM*	-8.5%	?
CCOC(=O)/C(=N\Nc1ccc(OC)cc1)c1csc(Nc2ccccc2)n1	9.53µM*	1.4%	-3.3%	2.2%	17.1%	11.3%
N#C/C(=C\c1ccc(Cl)cc1Cl)c1nc(-c2cccc(Cl)c2)cs1	-1.7%	nt	nt	-7.8%	nt	nt
COc1cc(/C=N/NC(=O)Nc2cccc3nsnc23)cc(OC)c1OC	-17.3%	1.5%	7.0%	0.3%	1.5%	-0.1%
COc1ccc(S(=O)(=O)N/N=C\c2ccc3c(c2)OCO3)c(OC)c1	-8.7%	-12.3%	-13.3%	nt	nt	1.2%
Cc1nc(C)c(-c2ccc(SCc3ccccc3F)nn2)s1	10.7µM*	?	?	nt	nt	?
Cc1ccc(-c2cc(C(=O)N(C)Cc3cnn(C)c3C)c3cc(Br)ccc3n2)cc1	10.7µM*	1.7%	17.0%	-19.8%	1.3%	-11.8%
CCOC(=O)C1CCN(CC(=O)c2c(C)n(C)c3ccc(OC)cc23)CC1	-2.1%	-0.6%	-0.9%	nt	nt	-0.1%
